This is a sample that favours compounds with a hit; in the whole collection about 6.7% have one here.
KB-3-1 cytotox: kills parental KB-3-1 adenocarcinoma cells; Potency, µM (highest dose often 46.1 µM), most hits filed as cytotoxic; AID 1347075; KB-3-1 viability, CellTiter-Glo ATP luminescence, 72 h; 400,000 compounds, 1.4% hits; also: % is scaled to controls: 0 for no effect and ±100 for the full control effect; nearly all actives have a fitted effect of over 60% in size
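Using CellTiter-Glo luminescence, growth of non-resistant KB-3-1 adenocarcinoma cells is assessed 72 h after pin-tool compound addition at 37 °C. Normalized responses across the concentration series yield fitted curves.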
SW480 rereplic: inducers of DNA re-replication in SW480 colon cancer cells | SW480 DNA re-replication, Hoechst DNA content imaging, 48 h | Potency, µM (series often up to 46.1 µM), without a hit: at the highest dose re-replication activation, most hits filed as activators | 340,000 compounds, 1.8% hits | AID 624297; also: % of control where 0% means no effect; nearly all actives have a fitted effect of over 55% in size
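Image-based DNA-content assay: after two days of treatment, nuclei were labelled with the DNA dye Hoechst and imaged, and hits were compounds raising the count of nuclei showing high fluorescence intensity.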
KB-V1 MDR tox: kills drug-selected multidrug resistant KB-V1 cells; KB-V1 MDR cells viability, CellTiter-Glo, 72 h; Potency, µM (top dose mostly 46.1 µM), most hits filed as cytotoxic; 400,000 compounds, 3.4% hits; AID 1347076; also: % is scaled to controls: 0 for no effect and ±100 for the full control effect; nearly all actives have a fitted effect of over 60% in size
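KB-V1 cells (P-gp-expressing MDR subline of KB-3-1) in phenol-red-free DMEM with 10% FBS were exposed to library compounds over a concentration series for 72 h at 37 degrees C. Viability read by CellTiter-Glo luminescence; concentration-effect curves fitted after normalization.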
PINK1 expr mod: PINK1 expression modulation | PINK1 immunofluorescence, high-content cytometry, 24 h | Potency, µM (titrated, usually from 76.6 µM), without a hit: at the highest dose activation (PINK1 increase), most hits filed as activators | 410,000 compounds, 0.2% hits | AID 624263; active = well fitted activation curve with a large enough effect; inconclusive = small, poorly fitted or top-dose-only effect; cell line not stated here; also: % of control where 0% means no effect; nearly all actives have a fitted effect of over 65% in size
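PINK1 protein level read as immunofluorescence by microplate cytometer in a fixed, stained stable cell line after 24 h exposure to five compound concentrations, with CCCP as control.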
MCF10A rereplic: induces DNA re-replication in MCF 10a normal breast cells. MCF 10A DNA re-replication, Hoechst nuclear intensity, 48 h. Potency, µM (series often up to 46.1 µM), for the others: at the top dose activity, positive = re-replication, usual class: activators. 350,000 compounds, 2.9% hits; also: % of control where 0% means no effect; nearly all actives have a fitted effect of over 50% in size
* marks the source's active call; other numbers are inactive results; [ ] = dose if it differs, or a comment. Unless noted, calls follow the shape of the dose curve; as a rule, active = well fitted curve in the direction sought with a large enough effect; inconclusive = small, poorly fitted or top-dose-only effect, or another doubt; inactive = no such curve, though single readings can be large; an effect the other way counts as inactive or inconclusive. Potency is read from the fitted curve at half-maximal effect.

What do the screens show for `Cc1cc(=O)oc2cc(O)cc(OCc3ccccc3)c12`?
KB-3-1 cytotox: inconclusive; SW480 rereplic: inconclusive; KB-V1 MDR tox: 15µM*; PINK1 expr mod: inconclusive; MCF10A rereplic: 21µM*

What do the screens show for `Clc1cccc(C[n+]2cc(-c3ccccc3)n3c2CCC3)c1`?
KB-3-1 cytotox: 9.2µM*; SW480 rereplic: -33%; KB-V1 MDR tox: inactive; PINK1 expr mod: 2%; MCF10A rereplic: 17%

How did COC(=O)[C@@H]1CCCN1Cc1ccc2c(c1)CN(Cc1nccs1)CCO2 do in these assays?
PINK1 expr mod: 1%

How did Cc1cc(C)c(C)c(S(=O)(=O)ON2C(=O)c3ccccc3C2=O)c1C do in these assays?
KB-3-1 cytotox: inactive; SW480 rereplic: 21µM*; KB-V1 MDR tox: inactive; PINK1 expr mod: 0%; MCF10A rereplic: 7.3µM*

How did CCOc1ccccc1N(CC(=O)Nc1ccccc1F)S(=O)(=O)c1ccccc1 do in these assays?
KB-3-1 cytotox: inactive; SW480 rereplic: inconclusive; KB-V1 MDR tox: inconclusive; PINK1 expr mod: 9%; MCF10A rereplic: 0.58µM*

How did COC(=O)[C@]12CCCCC=C1N(CCc1ccc(OC)c(OC)c1)C(=O)[C@H](CC(=O)NCc1cccc3ccccc13)C2 do in these assays?
KB-3-1 cytotox: inactive; KB-V1 MDR tox: 21µM*

How did COC(=O)[C@@]12C[C@@H](CC(=O)NCc3cccc4ccccc34)C(=O)N(Cc3ccco3)C1=CCC(C)(C)C2 do in these assays?
KB-3-1 cytotox: inactive; KB-V1 MDR tox: 21µM*

How did Cc1cc(C)nc(N2CCCC(C(=O)NCc3cccs3)C2)n1 (centres undefined) do in these assays?
KB-3-1 cytotox: inactive; SW480 rereplic: -9%; KB-V1 MDR tox: 16µM*; PINK1 expr mod: 5%[38.3 µM]; MCF10A rereplic: -10%

How did Cc1ccc(N2CC(NC(=O)c3ccc(S(=O)(=O)N(C)C)cc3)CC2=O)cc1C (centres undefined) do in these assays?
PINK1 expr mod: -1%

What do the screens show for `COc1cccc(-c2ccc(C#N)c(OC(=O)c3ccc(Cl)cc3)n2)c1`?
KB-3-1 cytotox: inactive; SW480 rereplic: -3%; KB-V1 MDR tox: inactive; PINK1 expr mod: -1%; MCF10A rereplic: 2%

How did CCc1nnc(NC(=O)CSc2ccc(-c3nc4ccccc4[nH]3)cn2)s1 do in these assays?
KB-3-1 cytotox: inactive; SW480 rereplic: 8%; KB-V1 MDR tox: inactive; PINK1 expr mod: 4%[38.3 µM]; MCF10A rereplic: 9%

Results for CCOc1ccc(-c2nnc(SCC(=O)NCCc3ccccc3)nc2-c2ccc(OCC)cc2)cc1 ?
PINK1 expr mod: 1%

What do the screens show for `CC(=O)N1c2ccccc2C(=O)C1N1CCN(c2cc(Cl)ccc2C)CC1` (centres undefined)?
KB-3-1 cytotox: inactive; KB-V1 MDR tox: inactive; PINK1 expr mod: 0%

Results for COc1ccc(-c2coc3cc(OC(C)=O)ccc3c2=S)cc1 ?
KB-3-1 cytotox: inactive; SW480 rereplic: inconclusive; KB-V1 MDR tox: inactive; PINK1 expr mod: 18µM*; MCF10A rereplic: inconclusive

How did CC(C)Cn1cc(C(=O)NCCCN2CCCC2=O)c2c3ccccc3n(C)c2c1=O do in these assays?
KB-3-1 cytotox: inactive; SW480 rereplic: -1%; KB-V1 MDR tox: 5.8µM*; PINK1 expr mod: -2%[38.3 µM]; MCF10A rereplic: 18%

How did CN1CCN(c2ccc(CNC(=O)c3cc4ccccc4o3)cc2)CC1 do in these assays?
KB-3-1 cytotox: inactive; SW480 rereplic: -5%; KB-V1 MDR tox: inactive; PINK1 expr mod: 0%; MCF10A rereplic: 23µM*

What do the screens show for `COc1cc2c(NC3CCN(C)CC3)nc(N3CCCCC3)nc2cc1OCCCN(C)C`?
KB-3-1 cytotox: inconclusive; KB-V1 MDR tox: inactive; PINK1 expr mod: -1%

How did CC(C)Cn1c(-c2cccc(Br)c2)nc2ccccc21 do in these assays?
KB-3-1 cytotox: inactive; KB-V1 MDR tox: inactive; PINK1 expr mod: 1%

Assay outcomes (PubChem)
